Our source for the inhibition values is ChEMBL document CHEMBL5606460, “ASAP - DENV-2 NS2B-NS3 protease fluorescence single point” (2024).

Molecules are shown by their SMILES. The whole screen tested about 2,000 compounds, of which about 110 (5.5%) showed an effect of 50% or more. Shown is part of a subset that was picked to be rich in strong results.

A word on the inhibition: it is the relative decrease from the control value, in per cent.

In the experiment the target is Genome polyprotein (dengue virus type 2) (UniProt P29990).
Where [1] appears, read: Thailand/16681/1984, Concentration 25.0 uM, Number of replicates 1.0.

For the molecule `Cc1cc(CO)c2cccc(Cc3ccccc3C(=O)Nc3ccc(C(=O)O)o3)c2n1`, the inhibition is, setting by setting: (Thailand/16681/1984, Concentration 49.95 uM, Number of replicates 2.0, Standard deviation 1.5990008562851066 %) 16.8%; (Thailand/16681/1984, Concentration 99.9 uM, Number of replicates 2.0, Standard deviation 2.1056511568076566 %) 34.4%.

With `Cc1cc(CO)c2cccc(Cc3cccc(C(=O)N[C@@H](C)C(N)=O)c3)c2n1`, the inhibition reads like this: (Thailand/16681/1984, Concentration 49.95 uM, Number of replicates 2.0, Standard deviation 0.7962665847500093 %) 6.57%; (Thailand/16681/1984, Concentration 99.9 uM, Number of replicates 2.0, Standard deviation 0.21200201975767785 %) 24.1%.

Regarding `Cc1cc(CO)c2cccc(Cc3cccc(C(=O)Nc4ccc(C(=O)O)o4)c3)c2n1`, the inhibition is 35.3% (Thailand/16681/1984, Concentration 49.95 uM, Number of replicates 2.0, Standard deviation 0.4498774840540114 %) and 80.5% (Thailand/16681/1984, Concentration 99.9 uM, Number of replicates 2.0, Standard deviation 0.6611646932609445 %).

As for `Cc1cc(CO)c2cccc(CC(=O)NC[C@H](C)O)c2n1`, the inhibition (Thailand/16681/1984, Concentration 99.9 uM, Number of replicates 2.0, Standard deviation 0.37872079112567497 %) was -9.3%.

For the molecule `Cc1cc(CO)c2cccc(CC(=O)Nc3ccc(C(=O)O)o3)c2n1`, the inhibition was determined as 88.9% (Thailand/16681/1984, Concentration 49.95 uM, Number of replicates 2.0, Standard deviation 0.6719381020899052 %) and 94% (Thailand/16681/1984, Concentration 99.9 uM, Number of replicates 2.0, Standard deviation 0.0646782165500299 %).

Take `Cc1cc(CO)c2cccc(Nc3ccc(C(=O)O)o3)c2n1`: the inhibition turned out to be 10.8% (Thailand/16681/1984, Concentration 49.95 uM, Number of replicates 2.0, Standard deviation 2.0261345521834873 %) and 14% (Thailand/16681/1984, Concentration 99.9 uM, Number of replicates 2.0, Standard deviation 1.7612979174821286 %).

In the case of `O=Cc1ccc(N2CCC(C(=O)Nc3ccccc3Oc3ccccc3)CC2)cc1`, the inhibition under setting [1] was 14.2%.

As to `c1ccc2c([C@H]3CCN(Cc4ccon4)C3)c[nH]c2c1`, the inhibition is, setting by setting: (Thailand/16681/1984, Concentration 49.5 uM, Number of replicates 2.0, Standard deviation 1.9476178393933903 %) -2.85%; (Thailand/16681/1984, Concentration 99.01 uM, Number of replicates 2.0, Standard deviation 2.5164078728535832 %) -2.25%; (Thailand/16681/1984, Concentration 198.0 uM, Number of replicates 2.0, Standard deviation 2.4110409873352823 %) -1.68%.

Regarding `O=Cc1ccc(N2CCC(C(=O)N3CCN(CCOc4ccccc4)CC3)CC2)cc1`, the inhibition under setting [1] amounted to 11.7%.

Turning to `CC(C)Nc1nc2ccc(C(=O)NCc3cnn(C)c3)cc2[nH]1`, the inhibition is -3.32% (Thailand/16681/1984, Concentration 49.5 uM, Number of replicates 2.0, Standard deviation 2.4534347281334856 %); -2.73% (Thailand/16681/1984, Concentration 99.01 uM, Number of replicates 2.0, Standard deviation 2.252490861313308 %); -2.52% (Thailand/16681/1984, Concentration 198.0 uM, Number of replicates 2.0, Standard deviation 1.9859869815785558 %).

Turning to `N=C(N)NCCC[C@H](NC(=O)[C@H](Cc1ccc(CN)cc1)NC(=O)c1ccccc1)B(O)O`, the inhibition is 99.2% (Thailand/16681/1984, Concentration 25.0 uM, Number of replicates 3.0, Standard deviation 0.03506963405710981 %); 99.2% (Thailand/16681/1984, Concentration 49.5 uM, Number of replicates 2.0, Standard deviation 0.000841588271065532 %); 99.1% (Thailand/16681/1984, Concentration 49.5 uM, Number of replicates 2.0, Standard deviation 0.023586050776272474 %); 99.4% (Thailand/16681/1984, Concentration 49.5 uM, Number of replicates 2.0, Standard deviation 0.03248746518177329 %); 99.3% (Thailand/16681/1984, Concentration 49.5 uM, Number of replicates 2.0, Standard deviation 0.05596562002585788 %); 99.5% (Thailand/16681/1984, Concentration 49.5 uM, Number of replicates 2.0, Standard deviation 0.06712205941408557 %). The inhibition is, setting by setting: (Thailand/16681/1984, Concentration 49.5 uM, Number of replicates 2.0, Standard deviation 0.09040060678362256 %) 99.2%; (Thailand/16681/1984, Concentration 49.5 uM, Number of replicates 2.0, Standard deviation 0.09520737056259301 %) 99.3%; (Thailand/16681/1984, Concentration 49.95 uM, Number of replicates 2.0, Standard deviation 0.47465039008435067 %) 97.5%; (Thailand/16681/1984, Concentration 99.01 uM, Number of replicates 2.0, Standard deviation 0.0013325147625204256 %) 99.6%; (Thailand/16681/1984, Concentration 99.01 uM, Number of replicates 2.0, Standard deviation 0.024875407165917744 %) 99.7%; (Thailand/16681/1984, Concentration 99.01 uM, Number of replicates 2.0, Standard deviation 0.05930499912707304 %) 99.8%. For the same molecule, the inhibition came out at 99.6% (Thailand/16681/1984, Concentration 99.01 uM, Number of replicates 2.0, Standard deviation 0.0639876825840274 %); 99.8% (Thailand/16681/1984, Concentration 99.01 uM, Number of replicates 2.0, Standard deviation 0.06968458780354793 %); 99.5% (Thailand/16681/1984, Concentration 99.01 uM, Number of replicates 2.0, Standard deviation 0.07464240588758142 %); 99.6% (Thailand/16681/1984, Concentration 99.01 uM, Number of replicates 2.0, Standard deviation 0.12292583554166162 %); 98.7% (Thailand/16681/1984, Concentration 99.9 uM, Number of replicates 2.0, Standard deviation 0.4080138623651106 %); 99.7% (Thailand/16681/1984, Concentration 198.0 uM, Number of replicates 2.0, Standard deviation 0.0010358009490037316 %). The inhibition reads like this: (Thailand/16681/1984, Concentration 198.0 uM, Number of replicates 2.0, Standard deviation 0.007655216388730705 %) 99.8%; (Thailand/16681/1984, Concentration 198.0 uM, Number of replicates 2.0, Standard deviation 0.011571838727151066 %) 99.8%; (Thailand/16681/1984, Concentration 198.0 uM, Number of replicates 2.0, Standard deviation 0.02492935513201169 %) 99.9%; (Thailand/16681/1984, Concentration 198.0 uM, Number of replicates 2.0, Standard deviation 0.05517797972088629 %) 99.9%; (Thailand/16681/1984, Concentration 198.0 uM, Number of replicates 2.0, Standard deviation 0.06791509451566656 %) 99.8%; (Thailand/16681/1984, Concentration 198.0 uM, Number of replicates 2.0, Standard deviation 0.07632018763310308 %) 99.6%.

For the molecule `N#Cc1ccc(C[C@H](NC(=O)c2ccccc2)C(=O)NCCCCNC(=N)N)cc1`, the inhibition by setting is: (Thailand/16681/1984, Concentration 49.5 uM, Number of replicates 2.0, Standard deviation 0.6326801671633419 %) -5.12%; (Thailand/16681/1984, Concentration 99.01 uM, Number of replicates 2.0, Standard deviation 1.2914777248245206 %) -4.14%; (Thailand/16681/1984, Concentration 198.0 uM, Number of replicates 2.0, Standard deviation 0.45252363179091937 %) -1.98%.

For `NCc1ccc(C[C@H](NC(=O)c2ccccc2)C(=O)Nc2cccc(C(N)=O)c2)cc1`, the inhibition is, setting by setting: (Thailand/16681/1984, Concentration 49.5 uM, Number of replicates 2.0, Standard deviation 0.2094720287352659 %) -3.21%; (Thailand/16681/1984, Concentration 99.01 uM, Number of replicates 2.0, Standard deviation 1.2712236353041253 %) -1.98%; (Thailand/16681/1984, Concentration 198.0 uM, Number of replicates 2.0, Standard deviation 0.9103772804850719 %) -0.193%.

In the case of `O=Cc1ccc(N2CCC(C(=O)N3CCN(c4ccnc5cc(Cl)ccc45)CC3)CC2)cc1`, the inhibition under setting [1] is 1.86%.

Turning to `CC(C)CC(=O)N1CCC(NC(=O)C2CCN(c3ccc(C=O)cc3)CC2)CC1`, the inhibition under setting [1] came to 14.2%.
